Measured values published in PubChem BioAssay (NCI).
Compounds without any hit were thinned out: in the full panel of roughly 83,000, 20% have a hit.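 How to read the values: 0–100, growth inhibition (40 = 60% inhibited); 0, no net growth; -100 to 0, cell death (-40 = 40% of starting cells died; -100 = all dead).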 Active and inactive are the calls of the source. How the source made its calls: active means growth percent below 10; inactive means the rest.

Experiments:
Assay in all cases: NCI-60 one-dose screen, 48 h (100 = growth as untreated, 0 = no growth, -100 = all killed)
Conditions in all cases: 10 µM unless noted
NCI-H23 lung = test system: NCI-H23 lung
NCI-H226 lung = test system: NCI-H226 lung
HOP-62 NSCLC = test system: HOP-62 NSCLC
NCI-H460 lung = test system: NCI-H460 lung
HOP-92 NSCLC = test system: HOP-92 NSCLC
NCI-H522 lung = test system: NCI-H522 lung
A549/ATCC NSCLC = test system: A549/ATCC NSCLC
COLO 205 colon = test system: COLO 205 colon
DU-145 prostate = test system: DU-145 prostate
K-562 leukemia = test system: K-562 leukemia
MDA-MB-231 breast = test system: MDA-MB-231 breast
SF-268 CNS = test system: SF-268 CNS
SF-295 CNS = test system: SF-295 CNS
SF-539 CNS = test system: SF-539 CNS
UACC-257 melanoma = test system: UACC-257 melanoma
M14 melanoma = test system: M14 melanoma
786-0 renal = test system: 786-0 renal
RXF 393 renal = test system: RXF 393 renal
MALME-3M melanoma = test system: MALME-3M melanoma
NCI-H322M lung = test system: NCI-H322M lung

Measured: growth

CCCCCCCCCCCCCCCc1ccc(C(=O)C[n+]2ccccc2)cc1
active: NCI-H23 lung -62% | NCI-H226 lung -6.49% | HOP-62 NSCLC -99% | NCI-H460 lung -80.6% | HOP-92 NSCLC -87.1% | NCI-H522 lung -90.2% | A549/ATCC NSCLC -95% | COLO 205 colon -90.5% | DU-145 prostate -97.6% | K-562 leukemia -81.6% | MDA-MB-231 breast -53.8% | SF-268 CNS -87% | SF-295 CNS -74.8% | SF-539 CNS -98.4% | UACC-257 melanoma -76.3% | M14 melanoma -90.4%

Cc1ccc(N2C(=O)C=CC2=O)cc1
active: K-562 leukemia 0.664%
inactive: NCI-H23 lung 106% | NCI-H226 lung 90.9% | HOP-62 NSCLC 107% | HOP-92 NSCLC 82.9% | NCI-H522 lung 74.8% | A549/ATCC NSCLC 92% | 786-0 renal 99.1% | COLO 205 colon 83.6% | DU-145 prostate 119% | MDA-MB-231 breast 97.6% | RXF 393 renal 99.7% | SF-268 CNS 106% | SF-295 CNS 115% | SF-539 CNS 112% | UACC-257 melanoma 103% | M14 melanoma 101%

CCOc1ccc(C(CN2CCOCC2)C(C)=O)cc1OC (stereo unspecified)
inactive: NCI-H23 lung 98.9% | NCI-H226 lung 98.9% | HOP-62 NSCLC 104% | NCI-H460 lung 108% | HOP-92 NSCLC 102% | A549/ATCC NSCLC 101% | 786-0 renal 63.7% | COLO 205 colon 58% | K-562 leukemia 45.5% | MALME-3M melanoma 84% | MDA-MB-231 breast 94.6% | RXF 393 renal 85.8% | SF-268 CNS 105% | SF-295 CNS 102% | SF-539 CNS 89.6% | UACC-257 melanoma 90% | M14 melanoma 93.8%
active: NCI-H522 lung -51.6%

CC(CSc1n[nH]c(=S)s1)c1ccccc1 (stereo unspecified)
inactive: NCI-H23 lung 106% | NCI-H322M lung 118% | HOP-62 NSCLC 108% | NCI-H460 lung 114% | HOP-92 NSCLC 101% | NCI-H522 lung 79.3% | A549/ATCC NSCLC 103% | 786-0 renal 111% | COLO 205 colon 105% | DU-145 prostate 117% | K-562 leukemia 103% | MALME-3M melanoma 110% | MDA-MB-231 breast 103% | RXF 393 renal 118% | SF-268 CNS 109% | SF-295 CNS 106% | SF-539 CNS 119% | UACC-257 melanoma 112% | M14 melanoma 106%

O=C1C=C(Cl)C(=O)c2ccccc21
inactive: NCI-H23 lung 99.6% | NCI-H322M lung 88.8% | HOP-62 NSCLC 84.5% | NCI-H460 lung 101% | NCI-H522 lung 11% | 786-0 renal 110% | COLO 205 colon 93.2% | DU-145 prostate 118% | K-562 leukemia 24.2% | MALME-3M melanoma 85.1% | MDA-MB-231 breast 69.1% | SF-268 CNS 93.2% | SF-295 CNS 97.4% | SF-539 CNS 109% | UACC-257 melanoma 96.2% | M14 melanoma 107%

N#C/C(=N\Nc1ccc(Cl)cc1)C(=O)C1CC1
active: UACC-257 melanoma 3.99%
inactive: NCI-H23 lung 42.4% | NCI-H226 lung 69.9% | HOP-62 NSCLC 41.9% | NCI-H460 lung 44.9% | HOP-92 NSCLC 20% | NCI-H522 lung 35.5% | A549/ATCC NSCLC 40.9% | 786-0 renal 39.6% | COLO 205 colon 60.4% | DU-145 prostate 74.4% | K-562 leukemia 63.2% | MALME-3M melanoma 31.1% | RXF 393 renal 84.9% | SF-295 CNS 40.9% | SF-539 CNS 59.7% | M14 melanoma 52.2%

NNc1cccc([N+](=O)[O-])c1
inactive: NCI-H226 lung 103% | NCI-H322M lung 89% | NCI-H460 lung 108% | HOP-92 NSCLC 122% | NCI-H522 lung 61.4% | A549/ATCC NSCLC 96.7% | 786-0 renal 86.4% | COLO 205 colon 110% | DU-145 prostate 104% | MALME-3M melanoma 101% | MDA-MB-231 breast 58.9% | RXF 393 renal 122% | SF-268 CNS 72.6% | SF-295 CNS 89.5% | SF-539 CNS 100% | UACC-257 melanoma 99% | M14 melanoma 99.9%

CCN(CC)CCNC(Cc1ccccc1)c1ccc(OCc2ccccc2)cc1 (stereo unspecified)
inactive: NCI-H226 lung 88.2% | HOP-62 NSCLC 92.8% | NCI-H460 lung 65.1% | NCI-H522 lung 73.6% | A549/ATCC NSCLC 69.6% | 786-0 renal 57.4% | COLO 205 colon 54.2% | DU-145 prostate 98.5% | K-562 leukemia 14.9% | MALME-3M melanoma 88.6% | MDA-MB-231 breast 50% | RXF 393 renal 63.4% | SF-268 CNS 84.5% | SF-295 CNS 74.5% | SF-539 CNS 57%
active: HOP-92 NSCLC 6.39% | UACC-257 melanoma -40.7% | M14 melanoma -29.6%

c1csc(-c2[nH]nc3c2CCc2ccccc2-3)c1
inactive: NCI-H23 lung 95.8% | NCI-H226 lung 80.9% | HOP-62 NSCLC 91.1% | NCI-H460 lung 55% | NCI-H522 lung 101% | A549/ATCC NSCLC 89.1% | 786-0 renal 103% | DU-145 prostate 103% | K-562 leukemia 114% | MALME-3M melanoma 79.3% | MDA-MB-231 breast 37.2% | RXF 393 renal 94.7% | SF-268 CNS 101% | SF-295 CNS 91.7% | SF-539 CNS 82.1% | UACC-257 melanoma 98.6% | M14 melanoma 107%
active: COLO 205 colon -11.2%

CC1(C)OCC(COC(c2ccccc2)(c2ccccc2)c2ccccc2)O1 (stereo unspecified)
inactive: NCI-H23 lung 104% | NCI-H226 lung 92.1% | HOP-62 NSCLC 96.1% | NCI-H460 lung 104% | HOP-92 NSCLC 89.4% | NCI-H522 lung 88.8% | A549/ATCC NSCLC 86.3% | 786-0 renal 104% | COLO 205 colon 109% | DU-145 prostate 100% | K-562 leukemia 111% | MDA-MB-231 breast 91.7% | RXF 393 renal 116% | SF-268 CNS 94.2% | SF-295 CNS 99.2% | SF-539 CNS 104% | UACC-257 melanoma 91.7% | M14 melanoma 95.1%

Cc1onc(-c2ccccc2)c1C(=O)N/N=C/c1cc(Cl)cc(Cl)c1O
active: SF-295 CNS -5.54%
inactive: NCI-H23 lung 53.2% | NCI-H322M lung 16% | HOP-62 NSCLC 39.3% | NCI-H460 lung 22.7% | HOP-92 NSCLC 49.3% | NCI-H522 lung 28.7% | A549/ATCC NSCLC 21.9% | 786-0 renal 27.4% | COLO 205 colon 16.9% | DU-145 prostate 44.6% | K-562 leukemia 29.4% | MDA-MB-231 breast 34.4% | RXF 393 renal 64.1% | SF-268 CNS 34.1% | SF-539 CNS 16.5% | UACC-257 melanoma 17.4% | M14 melanoma 14.3%

CC(=O)N1CC(=O)NC1=S
inactive: NCI-H23 lung 98.3% | NCI-H322M lung 102% | HOP-62 NSCLC 97.7% | NCI-H460 lung 103% | HOP-92 NSCLC 102% | NCI-H522 lung 92.2% | A549/ATCC NSCLC 94.9% | 786-0 renal 102% | DU-145 prostate 105% | K-562 leukemia 97.4% | MALME-3M melanoma 95% | MDA-MB-231 breast 98.3% | RXF 393 renal 104% | SF-268 CNS 98.2% | SF-295 CNS 102% | SF-539 CNS 101% | UACC-257 melanoma 90.4% | M14 melanoma 95.1%

N#CC1c2ccccc2C=CN1C(=O)CCCl (stereo unspecified)
active: NCI-H522 lung -71.6% | MALME-3M melanoma 5.05%
inactive: NCI-H23 lung 94.2% | NCI-H226 lung 94.1% | HOP-62 NSCLC 99.8% | NCI-H460 lung 106% | HOP-92 NSCLC 60.7% | A549/ATCC NSCLC 96.2% | 786-0 renal 82% | DU-145 prostate 77.7% | K-562 leukemia 32.3% | MDA-MB-231 breast 103% | SF-268 CNS 104% | SF-539 CNS 104% | UACC-257 melanoma 79.9% | M14 melanoma 97.3%

Oc1ccc(Cl)cc1C(c1cc(Cl)ccc1O)C(Cl)(Cl)Cl
active: NCI-H23 lung -25.2% | NCI-H460 lung -12% | HOP-92 NSCLC -25.3% | DU-145 prostate -47.8% | K-562 leukemia 4.51% | MDA-MB-231 breast -63.6% | M14 melanoma 0.872%
inactive: NCI-H226 lung 22.5% | HOP-62 NSCLC 14.1% | A549/ATCC NSCLC 28.7% | 786-0 renal 15.2% | COLO 205 colon 49.4% | MALME-3M melanoma 11.9% | SF-268 CNS 20.2% | SF-295 CNS 10.1% | SF-539 CNS 31.4% | UACC-257 melanoma 72.1%

COC(=O)C(=[N+]=[N-])C(=O)c1ccc([N+](=O)[O-])o1
active: NCI-H522 lung -61.8%
inactive: NCI-H23 lung 77.6% | HOP-62 NSCLC 89.7% | NCI-H460 lung 94% | HOP-92 NSCLC 83.1% | A549/ATCC NSCLC 65.2% | 786-0 renal 107% | COLO 205 colon 23% | DU-145 prostate 104% | K-562 leukemia 81.6% | MALME-3M melanoma 25.4% | MDA-MB-231 breast 97.6% | RXF 393 renal 81.3% | SF-268 CNS 92.4% | SF-295 CNS 108% | SF-539 CNS 104% | UACC-257 melanoma 61.5% | M14 melanoma 89.6%

O=C(Nc1ccc(Cl)c(Cl)c1)Nc1ccccc1O
inactive: NCI-H23 lung 64.9% | NCI-H226 lung 96.9% | HOP-62 NSCLC 88.8% | NCI-H460 lung 79.5% | NCI-H522 lung 26.8% | A549/ATCC NSCLC 37.2% | 786-0 renal 99.6% | COLO 205 colon 85.3% | DU-145 prostate 118% | K-562 leukemia 48.7% | MALME-3M melanoma 114% | MDA-MB-231 breast 82.5% | RXF 393 renal 101% | SF-268 CNS 92.9% | SF-295 CNS 75.5% | SF-539 CNS 91.5% | UACC-257 melanoma 78.2% | M14 melanoma 58.4%

Cc1cc(C)c(C#N)c(Sc2nc(C)c([N+](=O)[O-])c(C)c2C#N)n1
inactive: NCI-H23 lung 60.2% | NCI-H226 lung 111% | HOP-62 NSCLC 72.8% | NCI-H460 lung 89.9% | A549/ATCC NSCLC 77% | 786-0 renal 103% | COLO 205 colon 37.8% | DU-145 prostate 41.7% | K-562 leukemia 14.5% | MALME-3M melanoma 36.1% | MDA-MB-231 breast 91.4% | RXF 393 renal 55.2% | SF-268 CNS 81.6% | SF-295 CNS 84.1% | SF-539 CNS 49.5% | M14 melanoma 54.2%
active: HOP-92 NSCLC -1.8%
